Molecules are shown by their SMILES. Compounds without any hit were thinned out: in the full panel of roughly 83,000, 20% have a hit.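 A percent growth of 40 corresponds to 60% growth inhibition; 0 means no net growth; -100 means all cells died. Active threshold: below 10.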 Unmarked numbers belong to inactive results. Activity calls are given as the source filed them.

The test system of the experiment is HL-60(TB) leukemia. Briefly: NCI-60 one-dose screen, 48 h (100 = growth as untreated, 0 = no growth, -100 = all killed). To be noted: 10 µM unless noted.
For `COc1cccc(/C=C/c2c(C(=O)O)cccc2[N+](=O)[O-])c1OC`, the growth is 97.4%. Take `O=c1ccc(N=Nc2ccc([N+](=O)[O-])cc2)ccc1O`: the growth was 10%. Consider `CCn1cc(Cc2cc(C(=O)Nc3cc4cc(OC)c(OC)cc4c(C)n3)ccc2Cl)cn1`, for which the growth is 13.9%. The same measure for `COc1ccc(/C=N/NC(=O)c2cnn3c2NC(c2ccccc2)C3)cc1OC1CCCC1` (stereo not given): 101%; for `Cc1cc(Nc2nc(SCc3ccc(C(=O)Nc4ccc(F)cc4N)cc3)nn3cccc23)n[nH]1`: -26.4% (active); for `CCN(CC)CCS(=O)(=O)CCNc1ccnc2cc(Cl)ccc12`: -22.5% (active).

With `COC1CC2CCC(C)C(O)(O2)C(=O)C(=O)N2CCCCC2C(=O)OC(C(C)CC2CCC(O)C(OC)C2)CC(=O)C(C)C=C(C)C(O)C(OC)C(=O)C(C)CC(C)/C=C/C=C/C=C1C` (stereo not given), the growth is 86.6%.

Consider `COc1cnccc1-c1nc2ccc3[nH]ncc3c2c2c1CCCC2`, for which the growth is 35.1%. The same measure for `O=C(CSc1nc2ccc([N+](=O)[O-])cc2[nH]1)Nc1ccc([N+](=O)[O-])cc1`: 12.7%. The same measure for `COc1ccc(Oc2ccc(/C=C/C(=O)c3ccc(OC)c(OC)c3)cc2)cc1`: -61.4% (active); for `CN1CCN(c2ccc(-c3cc4c(Nc5ccc(F)c(Cl)c5)ncnn4c3)cc2)CC1`: 1.68% (active). Under `COc1cccc(-c2nn(-c3ccccc3)cc2-c2ccnc(-c3cccnc3)c2)c1` stands 56.8%. For the molecule `O=C(C(=O)c1cccnc1)c1cccnc1`, the growth is 104%. Consider `O=C(CN1CCOCC1)Nc1ccc2ncnc(Nc3ccc(Oc4cccc(F)c4)c(Cl)c3)c2c1`, for which the growth was 84.5%. Under `CC(C)(C)OC(=O)N1Cc2cc3ccccc3nc2C1CO` (stereo not given) stands 92.8%.

For `Cc1nn(-c2ccccc2)c2nc3c(c(-c4ccc(Cl)cc4)c12)CNC1(CCSCC1)N3`, the growth is 72.9%. For `Cn1cc(-c2csc(-c3cn(CCCN4CCCCC4)c4ccccc34)n2)c2cccnc21`, the growth was -65.2% (active). Take `Cc1c(NC(=O)OC[C@@H]2COCCN2)cn2ncnc(Nc3ccc4c(cnn4Cc4cccc(F)c4)c3)c12`: the growth is -25.6% (active). The same measure for `Nc1cc2c(cc1Cl)-c1ccc(Cl)cc1C2=O`: 75.7%; for `CN(C)c1ccc(/C=N/Nc2nnc3n2N=C(c2ccc(Cl)cc2)CS3)cc1`: 91.4%. Under `COc1cc(N2C(=O)C=CC2=O)ccc1N1C(=O)C=CC1=O` stands 82.9%. Under `O=C(O)/C(Br)=C/c1c[nH]c2ccc(Br)cc12` stands 96.9%; under `c1ccc2c(c1)Sc1ccccc1S2`, 107%; under `C#COc1cccc(Nc2ncnc3cc(NC(=O)[C@H](C)Cl)ccc23)c1`, 99.4% [6.25 µM]. In the case of `COc1cccc(-c2cc(-c3cccc(NS(C)(=O)=O)c3)nc(N)c2C#N)c1O`, the growth is 2.21% (active). In the case of `COc1cc(/C=C/C(=O)c2c(-c3ccc(F)cc3)nc3sc(C)nn23)cc(OC)c1OC`, the growth was 12%. Take `COc1cc(/C=C2\CN(S(=O)(=O)c3ccc(C)cc3)C/C(=C\c3cc(CN4CCCC4)c(O)c(OC)c3)C2=O)cc(CN2CCCC2)c1O`: the growth was -33.6% (active). The same measure for `CC1Cc2c(N(C)C)ncnc2N(C)c2ccc(Cl)cc21` (stereo not given): -7.29% (active). The same measure for `COc1cc(/C=C/C(=O)c2cccs2)ccc1OCc1ccc(Cl)nc1`: 72.6%; for `CN(C)c1ccc(C(=S)c2ccc(N(C)C)cc2)cc1`: 62.8%. In the case of `COc1ccc(-c2nn(C(=O)c3cc(OC)c(OC)c(OC)c3)c3cc(N)ccc23)cc1`, the growth was 5.67% (active). Consider `Cc1ccc2nc(NC(=O)CSc3nc(Cl)c(C#N)c(-c4ccccc4)n3)sc2c1`, for which the growth is 94.9%. For `CC1(C)[C@@H](O)CC[C@]2(C)[C@H]3CC[C@@H]4[C@H]5[C@H](c6cn(-c7ccccc7)nn6)CC[C@]5(CO)CC[C@@]4(C)[C@]3(C)CC[C@@H]12`, the growth is 74.8%. The same measure for `CC/C=C1/C(=O)C=C[C@@H]1C/C=C\CCCC(=O)OC`: 5.31% (active); for `CC1=C([Se]CC(OC(=O)CC[Se]c2ccccc2)C(=O)NC(C)(C)C)C(=O)c2ccccc2C1=O` (stereo not given): -43.2% (active); for `C[N+]1=C(/C=C\C=C\c2ccccc2)C(C)(C)c2ccccc21`: -22.2% (active).

Take `COc1ccc(/C=C2/CN(C(=O)c3ccc(C)cc3)C/C(=C\c3ccc(OC)cc3)C2=O)cc1`: the growth was 80%. Under `O=C(/C=C/c1cn(-c2ccccc2)nc1-c1ccc(Cl)cc1)c1ccc(F)cc1` stands 56.6%; under `CC(C)(C)c1ccc(OCCCCCCCN2CCNCC2)cc1`, -40.7% (active); under `CCCCN(CC)CCCCCCCCCCN1CCCc2cc(OC)ccc21`, -54% (active).

Source of the values: PubChem BioAssay (NCI).
